The record followed here is paper PMC7862700, “An all-to-all approach to the identification of sequence-specific readers for epigenetic DNA modifications on cytosine”.

Assay in all cases: DAPPL (digital affinity profiling via proximity ligation, sequencing); 10 mM Tris-HCl pH 7.5, 50 mM NaCl, 1 mM DTT, 4% glycerol, room temperature, 30 min; GST-TFs on glutathione beads, 16-mer random dsDNA library, 0.1% formaldehyde crosslink after washing; high values mean tight binding
The target of one assay is T1, FLI1 (Homo sapiens, UniProt Q01543 1-452).
T1 sequence: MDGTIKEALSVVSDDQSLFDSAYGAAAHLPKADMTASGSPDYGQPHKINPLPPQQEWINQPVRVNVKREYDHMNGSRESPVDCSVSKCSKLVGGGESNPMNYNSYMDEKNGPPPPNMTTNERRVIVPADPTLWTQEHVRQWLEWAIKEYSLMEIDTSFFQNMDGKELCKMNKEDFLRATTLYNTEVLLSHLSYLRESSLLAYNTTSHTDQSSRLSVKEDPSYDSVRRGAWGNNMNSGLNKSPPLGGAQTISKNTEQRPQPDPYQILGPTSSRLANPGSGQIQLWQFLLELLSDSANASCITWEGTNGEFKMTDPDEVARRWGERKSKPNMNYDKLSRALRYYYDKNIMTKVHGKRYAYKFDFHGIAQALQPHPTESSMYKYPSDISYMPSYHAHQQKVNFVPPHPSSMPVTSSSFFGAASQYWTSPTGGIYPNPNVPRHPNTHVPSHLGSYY
The conditions noted are these: protein: recombinant; tags: N-terminal GST; dsDNA, one strand shown. The gist of the method:
(§1)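 Binding signal is each hexamer's read frequency for a factor divided by its frequency in the tag-only sample. The factors were GST-fused human transcription factors from yeast, captured on glutathione beads, DNA-barcoded and pooled with that sample. Pools were incubated with 200 nmole of a random double-stranded 16-mer DNA library in Tris/NaCl/DTT/glycerol buffer at room temperature for 30 min, then washed, crosslinked with 0.1% formaldehyde, proximity-ligated with BsaI/T4 ligase (1 h, 37 °C), PCR-amplified and sequenced on an Illumina NextSeq500.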

The next assay concerns the target T2, ELK1 (Homo sapiens, UniProt P19419 1-428).
T2 sequence: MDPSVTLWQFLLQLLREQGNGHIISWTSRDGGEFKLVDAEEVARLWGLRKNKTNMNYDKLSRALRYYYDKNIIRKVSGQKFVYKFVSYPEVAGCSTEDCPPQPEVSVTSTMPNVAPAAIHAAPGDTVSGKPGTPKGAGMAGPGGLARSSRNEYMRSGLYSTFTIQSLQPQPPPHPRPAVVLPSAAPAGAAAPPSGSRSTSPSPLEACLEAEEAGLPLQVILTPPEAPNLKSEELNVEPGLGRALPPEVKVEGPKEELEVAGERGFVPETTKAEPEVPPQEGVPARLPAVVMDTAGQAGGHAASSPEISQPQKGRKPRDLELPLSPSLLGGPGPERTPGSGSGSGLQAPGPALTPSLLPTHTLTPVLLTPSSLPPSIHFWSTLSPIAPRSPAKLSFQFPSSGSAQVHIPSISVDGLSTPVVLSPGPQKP
As to conditions: protein: recombinant; tags: N-terminal GST; dsDNA, one strand shown. The gist of the method: as §1

The next assay concerns the target T3, GABPA (Homo sapiens, UniProt Q06546 1-454).
T3 sequence: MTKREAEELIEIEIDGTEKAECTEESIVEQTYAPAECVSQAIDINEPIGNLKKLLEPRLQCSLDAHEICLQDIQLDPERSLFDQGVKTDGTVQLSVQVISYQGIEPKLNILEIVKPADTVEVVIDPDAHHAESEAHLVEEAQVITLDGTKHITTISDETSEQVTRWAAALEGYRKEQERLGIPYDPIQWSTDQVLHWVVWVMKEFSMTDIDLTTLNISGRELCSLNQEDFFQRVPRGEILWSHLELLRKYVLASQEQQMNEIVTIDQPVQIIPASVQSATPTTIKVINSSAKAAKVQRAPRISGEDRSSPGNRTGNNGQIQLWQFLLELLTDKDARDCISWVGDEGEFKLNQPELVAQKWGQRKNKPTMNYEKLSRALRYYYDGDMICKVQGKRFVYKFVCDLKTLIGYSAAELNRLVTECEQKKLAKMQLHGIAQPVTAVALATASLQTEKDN
The conditions noted are these: protein: recombinant; tags: N-terminal GST; dsDNA, one strand shown. The gist of the method: as §1

Another assay addresses T4, ERG (Homo sapiens, UniProt P11308 1-479).
T4 sequence: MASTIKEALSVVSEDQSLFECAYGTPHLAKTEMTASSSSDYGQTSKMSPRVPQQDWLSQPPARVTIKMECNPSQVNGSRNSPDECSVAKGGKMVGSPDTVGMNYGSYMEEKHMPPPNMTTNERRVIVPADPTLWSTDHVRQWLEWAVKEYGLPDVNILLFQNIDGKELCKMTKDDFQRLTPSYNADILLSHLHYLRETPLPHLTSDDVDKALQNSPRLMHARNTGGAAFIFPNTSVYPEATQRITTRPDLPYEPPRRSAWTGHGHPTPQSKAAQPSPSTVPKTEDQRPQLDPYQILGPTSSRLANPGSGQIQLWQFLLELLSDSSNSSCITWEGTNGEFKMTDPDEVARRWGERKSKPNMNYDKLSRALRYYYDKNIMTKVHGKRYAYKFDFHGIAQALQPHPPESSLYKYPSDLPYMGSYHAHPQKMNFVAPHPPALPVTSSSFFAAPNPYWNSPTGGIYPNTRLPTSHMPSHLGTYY
The conditions noted are these: protein: recombinant; tags: N-terminal GST; dsDNA, one strand shown. The gist of the method: as §1

For the next assay, the target named is ELF1 (Homo sapiens, UniProt P32519 1-619). As to conditions: protein: recombinant; tags: N-terminal GST; dsDNA, one strand shown. Summed up: as §1
The target of another assay is T5, EHF (Homo sapiens, UniProt Q9NZC4 1-300).
T5 sequence: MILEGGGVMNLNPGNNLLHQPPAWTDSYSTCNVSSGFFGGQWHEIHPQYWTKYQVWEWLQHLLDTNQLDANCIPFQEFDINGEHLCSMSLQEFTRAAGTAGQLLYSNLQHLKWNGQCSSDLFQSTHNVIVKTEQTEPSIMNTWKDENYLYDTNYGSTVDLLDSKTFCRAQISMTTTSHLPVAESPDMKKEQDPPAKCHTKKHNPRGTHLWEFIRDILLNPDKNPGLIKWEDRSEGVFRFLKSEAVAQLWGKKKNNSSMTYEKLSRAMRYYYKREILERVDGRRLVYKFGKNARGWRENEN
As to conditions: protein: recombinant; tags: N-terminal GST; dsDNA, one strand shown. Summed up: as §1

A further assay concerns the target SPI1 (Homo sapiens, UniProt P17947 1-270). As to conditions: protein: recombinant; tags: N-terminal GST; dsDNA, one strand shown. Summed up:
as §1

The next assay has as its target SPIB (Homo sapiens, UniProt Q01892 1-262). As to conditions: protein: recombinant; tags: N-terminal GST; dsDNA, one strand shown. The gist of the method: as §1
The target of another assay is T6, ELK3 (Homo sapiens, UniProt P41970 1-407).
T6 sequence: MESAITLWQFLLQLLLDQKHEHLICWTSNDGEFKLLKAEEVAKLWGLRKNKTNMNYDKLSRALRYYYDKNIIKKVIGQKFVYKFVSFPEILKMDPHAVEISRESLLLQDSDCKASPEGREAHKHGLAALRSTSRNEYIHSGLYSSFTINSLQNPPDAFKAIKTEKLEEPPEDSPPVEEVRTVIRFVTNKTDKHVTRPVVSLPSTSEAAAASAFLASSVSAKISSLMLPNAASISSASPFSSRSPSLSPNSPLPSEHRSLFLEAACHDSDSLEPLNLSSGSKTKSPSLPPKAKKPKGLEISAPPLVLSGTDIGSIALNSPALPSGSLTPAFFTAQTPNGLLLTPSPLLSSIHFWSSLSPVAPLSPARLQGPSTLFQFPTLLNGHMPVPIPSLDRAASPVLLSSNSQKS
As to conditions: protein: recombinant; tags: N-terminal GST; dsDNA, one strand shown. The gist of the method: as §1

The next assay has as its target T7, FEV (Homo sapiens, UniProt Q99581 1-238).
T7 sequence: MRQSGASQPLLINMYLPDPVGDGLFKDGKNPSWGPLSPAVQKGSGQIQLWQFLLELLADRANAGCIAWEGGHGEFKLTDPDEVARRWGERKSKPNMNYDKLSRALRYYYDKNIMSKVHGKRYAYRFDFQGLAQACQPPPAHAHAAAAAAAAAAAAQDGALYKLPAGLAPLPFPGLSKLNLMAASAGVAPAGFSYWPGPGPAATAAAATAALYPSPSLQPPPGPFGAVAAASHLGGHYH
As to conditions: protein: recombinant; tags: N-terminal GST; dsDNA, one strand shown. Summed up:
as §1

The next assay has as its target ETV5 (Homo sapiens, UniProt P41161 1-510). As to conditions: protein: recombinant; tags: N-terminal GST; dsDNA, one strand shown. The gist of the method:
as §1

For the next assay, the target named is HSF1 (Homo sapiens, UniProt Q00613 1-529). As to conditions: protein: recombinant; tags: N-terminal GST; chain copies: 3; dsDNA, one strand shown. The gist of the method:
as §1

The target in a further assay is T8, SPIC (Homo sapiens, UniProt Q8N5J4 1-248).
T8 sequence: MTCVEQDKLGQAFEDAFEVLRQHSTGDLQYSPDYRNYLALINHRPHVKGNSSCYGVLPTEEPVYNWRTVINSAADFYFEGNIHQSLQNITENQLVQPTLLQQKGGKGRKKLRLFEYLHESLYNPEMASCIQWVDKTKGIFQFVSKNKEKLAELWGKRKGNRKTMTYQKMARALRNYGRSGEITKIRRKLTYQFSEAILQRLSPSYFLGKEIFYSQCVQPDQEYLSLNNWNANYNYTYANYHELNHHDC
As to conditions: protein: recombinant; tags: N-terminal GST; dsDNA, one strand shown. The gist of the method: as §1

The target in the next assay is ELF4 (Homo sapiens, UniProt Q99607 1-663). The conditions noted are these: protein: recombinant; tags: N-terminal GST; dsDNA, one strand shown. The gist of the method: as §1
The next assay has as its target T9, ELK4 (Homo sapiens, UniProt P28324-2 1-405).
T9 sequence: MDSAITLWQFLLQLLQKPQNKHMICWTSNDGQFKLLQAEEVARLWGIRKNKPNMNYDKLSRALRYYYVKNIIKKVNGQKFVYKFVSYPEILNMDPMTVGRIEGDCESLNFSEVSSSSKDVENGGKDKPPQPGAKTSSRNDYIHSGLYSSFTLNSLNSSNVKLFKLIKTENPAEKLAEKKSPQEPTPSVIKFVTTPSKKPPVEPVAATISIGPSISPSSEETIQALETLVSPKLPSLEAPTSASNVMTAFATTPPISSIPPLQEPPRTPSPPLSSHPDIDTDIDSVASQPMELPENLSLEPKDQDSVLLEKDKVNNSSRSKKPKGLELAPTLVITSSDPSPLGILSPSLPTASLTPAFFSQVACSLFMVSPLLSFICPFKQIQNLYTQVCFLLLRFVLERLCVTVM
The conditions noted are these: protein: recombinant; tags: N-terminal GST; dsDNA, one strand shown. The gist of the method: as §1

The next assay deals with T10, ETV2 (Homo sapiens, UniProt O00321 1-342).
T10 sequence: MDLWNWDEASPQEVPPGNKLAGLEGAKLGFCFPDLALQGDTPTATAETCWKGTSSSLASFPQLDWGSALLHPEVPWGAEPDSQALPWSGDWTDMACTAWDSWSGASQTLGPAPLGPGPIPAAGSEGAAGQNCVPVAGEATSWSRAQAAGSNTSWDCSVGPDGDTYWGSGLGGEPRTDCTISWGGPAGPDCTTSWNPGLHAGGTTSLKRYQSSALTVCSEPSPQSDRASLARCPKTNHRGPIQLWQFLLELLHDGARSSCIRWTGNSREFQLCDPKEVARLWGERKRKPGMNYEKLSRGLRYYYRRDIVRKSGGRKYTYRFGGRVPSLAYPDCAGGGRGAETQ
The conditions noted are these: protein: recombinant; tags: N-terminal GST; dsDNA, one strand shown. Summed up: as §1

The target of another assay is T11, ELF3 (Homo sapiens, UniProt P78545 1-371).
T11 sequence: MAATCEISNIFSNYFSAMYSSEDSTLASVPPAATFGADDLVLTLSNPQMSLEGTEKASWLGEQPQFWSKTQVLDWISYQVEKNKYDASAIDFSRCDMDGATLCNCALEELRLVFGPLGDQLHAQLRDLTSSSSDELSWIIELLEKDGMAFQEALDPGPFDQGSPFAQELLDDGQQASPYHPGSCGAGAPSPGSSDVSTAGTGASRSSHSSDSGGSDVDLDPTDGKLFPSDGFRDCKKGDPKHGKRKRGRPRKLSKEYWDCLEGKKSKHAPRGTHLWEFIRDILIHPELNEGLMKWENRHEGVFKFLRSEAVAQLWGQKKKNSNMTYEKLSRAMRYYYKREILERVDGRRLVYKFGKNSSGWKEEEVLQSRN
As to conditions: protein: recombinant; tags: N-terminal GST; dsDNA, one strand shown. Summed up: as §1

Another assay has as its target CRX (Homo sapiens, UniProt O43186 1-299). As to conditions: protein: recombinant; tags: N-terminal GST; dsDNA, one strand shown. Summed up: as §1
The target of a further assay is ETV1 (Homo sapiens, UniProt P50549 1-477). The conditions noted are these: protein: recombinant; tags: N-terminal GST; dsDNA, one strand shown. Summed up: as §1
Chain of ETV1 (P50549 whole entry): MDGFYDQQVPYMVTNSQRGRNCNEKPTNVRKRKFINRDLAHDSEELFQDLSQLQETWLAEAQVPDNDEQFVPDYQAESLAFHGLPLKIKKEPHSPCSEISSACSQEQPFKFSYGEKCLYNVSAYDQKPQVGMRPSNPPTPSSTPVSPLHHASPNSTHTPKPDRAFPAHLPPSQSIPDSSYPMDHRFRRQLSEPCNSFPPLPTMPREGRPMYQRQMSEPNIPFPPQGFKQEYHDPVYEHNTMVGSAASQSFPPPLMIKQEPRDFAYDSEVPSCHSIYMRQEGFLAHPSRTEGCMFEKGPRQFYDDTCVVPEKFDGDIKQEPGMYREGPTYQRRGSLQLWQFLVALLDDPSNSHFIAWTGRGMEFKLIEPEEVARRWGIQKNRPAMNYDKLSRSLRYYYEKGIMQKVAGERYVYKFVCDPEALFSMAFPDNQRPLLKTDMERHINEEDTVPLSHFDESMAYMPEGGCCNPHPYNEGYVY

Chain of ELF4 (Q99607 whole entry): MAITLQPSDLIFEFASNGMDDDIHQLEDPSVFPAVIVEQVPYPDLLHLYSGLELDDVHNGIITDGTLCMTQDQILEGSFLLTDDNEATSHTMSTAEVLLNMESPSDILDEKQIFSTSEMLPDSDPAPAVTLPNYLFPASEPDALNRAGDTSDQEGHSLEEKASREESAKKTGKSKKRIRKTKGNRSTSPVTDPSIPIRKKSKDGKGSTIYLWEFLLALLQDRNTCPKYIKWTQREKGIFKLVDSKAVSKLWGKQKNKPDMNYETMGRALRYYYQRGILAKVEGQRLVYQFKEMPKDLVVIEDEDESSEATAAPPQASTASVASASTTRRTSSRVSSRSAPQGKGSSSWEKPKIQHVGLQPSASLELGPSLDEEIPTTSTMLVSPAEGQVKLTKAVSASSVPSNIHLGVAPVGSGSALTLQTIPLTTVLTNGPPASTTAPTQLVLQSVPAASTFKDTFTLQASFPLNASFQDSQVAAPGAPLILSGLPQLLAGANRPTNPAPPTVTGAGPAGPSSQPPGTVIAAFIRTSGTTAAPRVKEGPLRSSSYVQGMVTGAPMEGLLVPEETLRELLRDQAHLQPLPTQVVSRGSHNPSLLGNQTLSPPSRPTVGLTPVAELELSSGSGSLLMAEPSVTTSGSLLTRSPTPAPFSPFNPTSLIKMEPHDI
Chain of CRX (O43186 whole entry): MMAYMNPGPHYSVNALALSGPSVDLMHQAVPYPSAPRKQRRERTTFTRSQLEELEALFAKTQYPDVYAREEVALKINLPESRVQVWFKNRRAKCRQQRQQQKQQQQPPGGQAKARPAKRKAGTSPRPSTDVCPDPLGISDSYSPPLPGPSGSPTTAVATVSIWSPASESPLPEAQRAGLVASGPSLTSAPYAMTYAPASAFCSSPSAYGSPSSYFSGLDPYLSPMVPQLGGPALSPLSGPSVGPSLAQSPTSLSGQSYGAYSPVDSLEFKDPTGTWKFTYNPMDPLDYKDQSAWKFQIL
Chain of ELF1 (P32519 whole entry): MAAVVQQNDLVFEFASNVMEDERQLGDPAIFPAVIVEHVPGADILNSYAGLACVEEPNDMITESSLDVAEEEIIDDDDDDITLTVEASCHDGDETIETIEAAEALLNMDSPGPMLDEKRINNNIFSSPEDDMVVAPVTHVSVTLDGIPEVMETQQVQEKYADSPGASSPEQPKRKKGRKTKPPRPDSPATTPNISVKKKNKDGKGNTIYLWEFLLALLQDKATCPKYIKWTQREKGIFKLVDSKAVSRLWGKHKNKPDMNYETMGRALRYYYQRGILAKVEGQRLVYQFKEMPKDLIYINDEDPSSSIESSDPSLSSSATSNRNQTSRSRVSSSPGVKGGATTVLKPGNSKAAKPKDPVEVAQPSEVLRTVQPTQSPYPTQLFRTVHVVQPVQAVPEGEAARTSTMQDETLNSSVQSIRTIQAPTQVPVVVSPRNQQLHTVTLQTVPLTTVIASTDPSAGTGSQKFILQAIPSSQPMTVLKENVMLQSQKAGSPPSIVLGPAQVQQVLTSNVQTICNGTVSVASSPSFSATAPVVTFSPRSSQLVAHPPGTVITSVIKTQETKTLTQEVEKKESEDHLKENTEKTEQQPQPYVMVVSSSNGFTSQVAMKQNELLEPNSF
Chain of SPIB (Q01892 whole entry): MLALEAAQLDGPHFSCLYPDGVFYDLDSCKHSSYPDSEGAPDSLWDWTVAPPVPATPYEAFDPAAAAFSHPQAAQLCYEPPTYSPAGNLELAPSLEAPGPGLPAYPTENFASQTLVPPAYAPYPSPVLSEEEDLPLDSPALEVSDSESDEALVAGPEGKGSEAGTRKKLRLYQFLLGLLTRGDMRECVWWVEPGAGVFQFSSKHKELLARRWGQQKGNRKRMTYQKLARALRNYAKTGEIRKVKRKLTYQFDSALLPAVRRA
Chain of ETV5 (P41161 whole entry): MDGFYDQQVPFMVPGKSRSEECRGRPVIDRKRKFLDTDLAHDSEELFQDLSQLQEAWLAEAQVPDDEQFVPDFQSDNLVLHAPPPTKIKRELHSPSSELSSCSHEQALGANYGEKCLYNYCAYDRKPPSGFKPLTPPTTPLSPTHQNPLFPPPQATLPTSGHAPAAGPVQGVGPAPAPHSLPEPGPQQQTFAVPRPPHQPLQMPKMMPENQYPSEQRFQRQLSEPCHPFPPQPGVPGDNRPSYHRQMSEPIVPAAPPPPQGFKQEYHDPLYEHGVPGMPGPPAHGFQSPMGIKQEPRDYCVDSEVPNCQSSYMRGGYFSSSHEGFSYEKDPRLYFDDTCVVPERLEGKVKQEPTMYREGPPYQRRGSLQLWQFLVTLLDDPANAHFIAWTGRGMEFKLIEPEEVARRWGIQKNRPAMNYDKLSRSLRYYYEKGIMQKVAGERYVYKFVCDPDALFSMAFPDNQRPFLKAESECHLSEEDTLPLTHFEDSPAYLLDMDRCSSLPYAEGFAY
Chain of HSF1 (Q00613 whole entry): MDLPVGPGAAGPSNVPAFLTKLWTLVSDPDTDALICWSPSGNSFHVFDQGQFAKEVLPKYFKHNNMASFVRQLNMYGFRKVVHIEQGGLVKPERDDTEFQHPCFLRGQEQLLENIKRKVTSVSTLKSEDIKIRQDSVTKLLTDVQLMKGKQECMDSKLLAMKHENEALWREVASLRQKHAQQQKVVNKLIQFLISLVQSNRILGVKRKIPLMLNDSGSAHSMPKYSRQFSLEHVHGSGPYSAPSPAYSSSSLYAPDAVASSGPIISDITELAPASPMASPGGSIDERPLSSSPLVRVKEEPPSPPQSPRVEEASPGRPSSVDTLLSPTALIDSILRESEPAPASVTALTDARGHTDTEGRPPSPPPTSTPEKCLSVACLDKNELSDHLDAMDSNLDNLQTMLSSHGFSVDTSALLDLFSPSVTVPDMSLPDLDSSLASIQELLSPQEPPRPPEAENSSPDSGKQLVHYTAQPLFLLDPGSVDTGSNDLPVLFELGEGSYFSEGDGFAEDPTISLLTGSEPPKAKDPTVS

As for CGTCTC, the binding signal with FLI1 is 1.41 fold enrichment (6-mer frequency, TF over GST control); with ELK1, 1.36 fold enrichment (6-mer frequency, TF over GST control); with GABPA, 1.49 fold enrichment (6-mer frequency, TF over GST control); in the assay with ERG, 1.31 fold enrichment (6-mer frequency, TF over GST control); with ELF1, 1.53 fold enrichment (6-mer frequency, TF over GST control); with EHF, 1.41 fold enrichment (6-mer frequency, TF over GST control). The binding signal in the assay with SPI1 was 1.36 fold enrichment (6-mer frequency, TF over GST control); in the assay with SPIB, 1.61 fold enrichment (6-mer frequency, TF over GST control); with ELK3, 1.63 fold enrichment (6-mer frequency, TF over GST control); with FEV, 1.46 fold enrichment (6-mer frequency, TF over GST control); in the assay with ETV5, 1.46 fold enrichment (6-mer frequency, TF over GST control); with HSF1, 1.42 fold enrichment (6-mer frequency, TF over GST control). Further, the binding signal with SPIC was 1.47 fold enrichment (6-mer frequency, TF over GST control); in the assay with ELF4 it was 1.55 fold enrichment (6-mer frequency, TF over GST control); in the assay with ELK4, 1.49 fold enrichment (6-mer frequency, TF over GST control); with ETV2 it was 1.27 fold enrichment (6-mer frequency, TF over GST control); with ELF3, 1.46 fold enrichment (6-mer frequency, TF over GST control); with CRX, 1.18 fold enrichment (6-mer frequency, TF over GST control). In the assay with ETV1, the binding signal is 1.43 fold enrichment (6-mer frequency, TF over GST control).
